# Source: ChEMBL document CHEMBL3988442, “University of Dundee, Small-Polar-MMV Screening Library” (2021)
# About 13,000 (27%) of roughly 48,000 compounds showed an effect of 50% or more. The list shows a part of the results.
# Tested on: Wolbachia pipientis
# Assay: Anti-Wolbachia Cell-Based Screen
# Type: functional
# Design: scale not given: in the data most compounds retested in dose-response had high values
# Conditions: 5 µM
row,Compound,Percent Effect
1,Cc1ccccc1-c1noc(CN2CCn3c(nnc3C3CC3)C2)n1,9.498%
2,O=C1NC[C@@]2(C(=O)O)CN(Cc3cccc(OC4CCCC4)c3)C[C@@H]12,-26.72%
3,Cc1ccc(NC2CCN(C(=O)c3ccc(F)c(C)c3)CC2)nn1,89.48%
4,COC(=O)CCC(=O)NC1CCCc2cc(OC(F)F)ccc21 (stereo unspecified),7.111%
5,Cc1cc(F)c2c(c1)CCCN2Cc1nc2c(cnn2C)c(=O)[nH]1,-12.02%
6,Cc1nc(CN(C)C(=O)Nc2cnn(CC3CCCO3)c2)cs1 (stereo unspecified),-5.003%
7,CC(C)C(=O)NCc1ccccc1NS(=O)(=O)c1ccccc1,-3.24%
8,CN(C)c1ncc(CNC(=O)Nc2ccccc2F)n1C,-5.654%
9,COc1ccc(CN2CCc3ncnc(C4CC4)c3CC2)cc1.O=C(O)C(F)(F)F,110.6%
10,COCCOC[C@]1(CNC(=O)c2ccc(OC)cc2)C[C@@H](O)[C@@H](O)C1,-0.4241%
11,COc1ccccc1CN(Cc1cccnc1)Cc1nccs1,-55.96%
12,COCCSc1ccc(-n2ccnc2)nn1,19.88%
13,CCOCc1cccc(NCc2c[nH]nc2-c2cccnc2)c1,-7.599%
14,Cc1nc(-c2ccccc2)sc1CSCCC(N)=O,7.014%
15,CC(C)Oc1cccc(CNC(Cc2ccsc2)c2nccs2)c1.Cl (stereo unspecified),94.44%
16,COc1cc(N2CCCC(c3nccn3Cc3ccncc3)C2)ncn1 (stereo unspecified),26.87%
17,Cc1noc(CN(Cc2ccc3c(c2)OCO3)C2CCCC2)n1,3.676%
18,COc1c(CNCc2ccc(N3CCOCC3)nc2)c(C)nn1C,-5.256%
19,CCS(=O)(=O)N1CCO[C@H]2[C@H](Oc3ncccc3F)CC[C@@H]21.O=C(O)C(F)(F)F,5.015%
20,COc1ccc(S(=O)(=O)NCCC(O)c2cc(C)oc2C)c(C)c1 (stereo unspecified),2.617%
21,Cc1nccn1CCCNC(=O)C1CCCCN1Cc1ccncc1 (stereo unspecified),-5.862%
22,Cc1ncsc1CN1CC[C@H]2OCC[C@@]2(C(=O)NC(C)C)C1.O=C(O)C(F)(F)F,3.331%
23,COc1coc(CN2CCCC(CCc3ccccc3C)C2)cc1=O (stereo unspecified),-0.7566%
24,Cc1cc(C)nc(N2CCN(C(=O)c3ccc(C4CCCO4)s3)CC2)n1 (stereo unspecified),6.831%
25,O=C(c1cncc(Br)c1)N1CCCc2ccc(F)cc21,6.203%
26,C[C@@H]1CN(C(=O)c2nc3ccc(Cl)cn3c2-c2ncc[nH]2)C[C@H](C)O1,103.5%

row,Compound,Percent Effect
1,CN(CC(O)C1CC1)C(=O)c1ccc(-c2nc(C3CC3)n[nH]2)cc1 (stereo unspecified),-1.161%
2,CC(C)c1n[nH]c(C2CN(Cc3nnc(C4CC4)o3)CCO2)n1 (stereo unspecified),-9.108%
3,COc1cc(OC)cc(N2CCC(NCc3occc3C)C2=O)c1 (stereo unspecified),-29.36%
4,CCOc1ccc(NC2CCN(C(C)C)C2=O)cn1 (stereo unspecified),-21.57%
5,Cc1nnc(N2CCCC3(CN(c4cccc(F)c4)CCO3)C2)o1 (stereo unspecified),-14.38%
6,O=C(CN1CCCCCC1)NCc1ccc2[nH]c(=O)[nH]c2c1,33.1%
7,CCN(CC)C(=O)CCCNC(=O)c1csc(NC2CC2)n1,-10.76%
8,Cc1cc(CN2CCN(C(=O)NCc3nc(C)cs3)CC2)on1,-3.882%
9,Cc1nc(C)n(CC2CCCN(CCc3ccccc3)C2)n1 (stereo unspecified),91.53%
10,Cc1ccc(F)cc1-n1c(CCCN2CCOCC2)n[nH]c1=O,109.2%
11,CO[C@H]1COC[C@@H]1NC(=O)C1(Oc2ccc(Cl)cc2)CCNCC1,6.112%
12,CN(Cc1nccs1)C1CCN(c2ncccn2)CC1,-5.116%
13,CC(=O)N1CCN(c2ccnc(C)n2)CC(COc2ccccc2)C1 (stereo unspecified),112.4%
14,CCc1nc(NC(=O)N(C)Cc2ccoc2)nn1C,2.955%
15,CCC(CC)(CNC(C)=O)NC(C)c1ccccc1 (stereo unspecified),1.082%
16,Cc1ccc(CN2CCC[C@@H]3CN(C(=O)c4ccco4)C[C@@H]32)o1.O=C(O)C(F)(F)F,-0.1922%
17,CCOCC(=O)NC(C)c1cc(C)ccc1C (stereo unspecified),4.424%
18,COCC(Nc1ncnc2sc(C)c(C)c12)c1ccnn1C (stereo unspecified),-1.475%
19,Cc1ccc(CN2CCC3(CCC3NS(=O)(=O)c3ccccc3)CC2)o1.O=C(O)C(F)(F)F (stereo unspecified),-9.512%
20,CNc1cccc(C2CCCN(C(=O)c3ccncc3)C2)n1 (stereo unspecified),-7.86%
21,O=C(NCc1cc(O)ncn1)C1CCOc2ccccc2C1 (stereo unspecified),8.885%
22,Cc1ccccc1C1CCN(CCn2cc(-c3nccn3C)nn2)C1 (stereo unspecified),-7.795%
23,Cc1c(NCCCOc2cccc(C#N)c2)cccc1C(N)=O,-5.343%
24,CCNc1ncc(C(=O)NCc2csc(-c3cnccn3)n2)cn1,-2.125%
25,CC(C)c1ccc(O)c(C(=O)NC2CCN(c3ncccn3)CC2)c1,6.653%
26,CNC(=O)C1(C)CN(c2nc(C)cc(C)n2)CCO1 (stereo unspecified),133.8%

row,Compound,Percent Effect
1,CN(CCC#N)C(=O)CN1CCC(c2cc3ccccc3[nH]2)CC1,-2.857%
2,Cc1ccnc(OCC(=O)N2CCCC2)n1,98.39%
3,CN(CCC#N)C(=O)CSc1cc(F)ccc1F,10.19%
4,CN(C)C(=O)C(C)(C)c1ccc2c(c1)OCCO2,-10.01%
5,CN(C)c1cc(CNC(=O)c2cc(Cl)ccn2)ccn1,157.2%
6,CO[C@H]1CN(S(=O)(=O)c2cn(C)cn2)[C@@H]2CCCO[C@H]12,-0.7123%
7,COc1cccc(-c2noc(-c3ccc(NCC(C)C)nc3)n2)c1OC,-21.63%
8,N#Cc1cn(C2CC2)c(=O)n(CC(O)c2ccc(OC(F)F)cc2)c1=O (stereo unspecified),-10.28%
9,O=C(NCc1nnc2n1CCC2)c1ccc(Br)s1,111.9%
10,CCc1ncc(CN2CCc3nc4sc(C)cc4c(=O)n3CC2)cn1,98.79%
11,O=C(C1CCC1)N1CCN(Cc2ccccc2F)[C@H]2CS(=O)(=O)C[C@H]21,4.948%
12,CCc1nnc(CN2CCOC(Cn3cc(C)cn3)C2)o1 (stereo unspecified),101%
13,CS(=O)(=O)N1CCCn2nc(CNc3cc(C#N)ccn3)cc2C1,9.255%
14,COCCCC1CCCN(C(=O)CCc2csc(N)n2)C1 (stereo unspecified),18.03%
15,CC[C@H]1CN(S(=O)(=O)c2ccc(OC)cc2)CC[C@H]1CC(=O)O,6.997%
16,O=C1N(c2ccc(F)cc2)Cc2nc(=O)n(Cc3cccc(Cl)c3)n21,-4.998%
17,Cn1c(CN2CCC(O)CC2)nnc1C1CCCN(c2ccncc2)C1 (stereo unspecified),-3.015%
18,CCNc1cc2c(nn1)CCN(C(=O)C1Cc3ccccc3S1)C2 (stereo unspecified),-4.507%
19,Cc1cc(F)c2c(c1)CCCN2Cc1cc(=O)n(C)c(=O)n1C,117.6%
20,Cc1cccc(CSc2ncc(Cl)c(C(=O)O)n2)c1,112.8%
21,CNc1ncccc1CN1CCN(C(C)=O)CC(C(N)=O)C1 (stereo unspecified),106.9%
22,CC(C)CN(CC(=O)O)C(=O)c1ccc(F)cc1,116.8%
23,Cn1cc(-c2cnc(-c3ccnn3C)nc2)cc1C(=O)NC1CC1,95.89%
24,COCC(=O)N1CCC2(CC1)CC(N1CCN(C)CC1)CO2 (stereo unspecified),-3.796%
25,N#Cc1ccc(C(=O)N2CCc3c(COCC4CC4)cncc3C2)cc1,120.9%
26,Cn1cc(S(=O)(=O)N2CCC(OCCCc3ccccc3)C2)cn1 (stereo unspecified),-5.129%

row,Compound,Percent Effect
1,COCCN(Cc1ccoc1)C(=O)c1ccc(Cl)s1,106%
2,N#CC(NC(=O)CCCOc1cccnc1)c1ccc(F)cc1F (stereo unspecified),86.86%
3,CNC(=O)C1CCCN(C(=O)OC)C1 (stereo unspecified),-23.89%
4,Cl.Cl.c1ccc2c(c1)C(NC1CCCC1)CC21CCNCC1 (stereo unspecified),102.9%
5,O=C(Nc1ccnc(OC2CCOC2)c1)C1CCC1 (stereo unspecified),-17.8%
6,Cc1cc2c(cc1Cl)C=CC1(CCN(CC(=O)N3CCOCC3)CC1)O2,104%
7,Cc1cnn(CC(=O)NCC2(O)CCCc3ccccc32)c1 (stereo unspecified),-1.481%
8,CCCN(Cc1ccc(S(=O)(=O)NC)cc1)Cc1ccccc1OC,2.153%
9,c1ccc2oc(CN3CCCCC3Cn3cncn3)nc2c1 (stereo unspecified),109.3%
10,O=S(=O)(NCC1CCN(c2cnccn2)CC1)C1CC1,99.54%
11,CS(=O)(=O)N1CCC2(CC1)NCCn1c(-c3ccccc3)cnc12.O=C(O)C(F)(F)F.O=C(O)C(F)(F)F,-8.058%
12,Fc1ccc(CCC2CCCN(Cc3c[nH]cn3)C2)c(F)c1 (stereo unspecified),-3.071%
13,COc1ccc(OC)c(C(=O)N2CCC(Nc3cccnc3)CC2)c1,94.46%
14,Cn1cnc2c1CCN(Cc1nc(Cc3ccccc3)no1)C2,-6.335%
15,Cn1cc(NC(=O)c2ccccn2)cc(Cl)c1=O,-1.878%
16,OC1CCN(c2ccc(CNc3nc4ccccc4s3)cc2F)CC1,-3.16%
17,CSc1cc2c(cc1NC(=O)NCCn1ccnc1)OCCO2,8.638%
18,CC(C)N1CCC(Nc2ccn(CCC#N)n2)C1=O (stereo unspecified),1.087%
19,CN(C)CCn1c2c(ccc1=O)CCN(C(=O)c1ccoc1)CC2.O=C(O)C(F)(F)F,107.6%
20,COc1ccc(-n2nc(C(C)C)nc2Cn2cncn2)cc1,2.008%
21,Cc1nccn1CCCC(=O)N1CCN(c2cccnc2)CC1,-0.7063%
22,Cc1cc(C(=O)N2CCCN(Cc3cnn(C(C)C)c3)CC2)no1,2.122%
23,CC(C)Cc1cc(C(=O)NCC(O)CN2CCCCCC2)on1 (stereo unspecified),-21.74%
